# Measured values reported in ChEMBL document CHEMBL3988442, “University of Dundee, Small-Polar-MMV Screening Library” (2021).
# What was measured:
# [1] = molecular target: T1, Aspartate--tRNA(Asp/Asn) ligase (Mycobacterium tuberculosis (strain ATCC 25618 / H37Rv)) (UniProt P9WFW3); test: Assay for Asp RNA synthetase-1 from Mycobacterium tuberculosis; type: functional; design: scale not given: direction of the effect not stated beside the values; conditions: 30 µM; also: in the data most compounds retested in dose-response had high values
# T1 sequence (whole entry): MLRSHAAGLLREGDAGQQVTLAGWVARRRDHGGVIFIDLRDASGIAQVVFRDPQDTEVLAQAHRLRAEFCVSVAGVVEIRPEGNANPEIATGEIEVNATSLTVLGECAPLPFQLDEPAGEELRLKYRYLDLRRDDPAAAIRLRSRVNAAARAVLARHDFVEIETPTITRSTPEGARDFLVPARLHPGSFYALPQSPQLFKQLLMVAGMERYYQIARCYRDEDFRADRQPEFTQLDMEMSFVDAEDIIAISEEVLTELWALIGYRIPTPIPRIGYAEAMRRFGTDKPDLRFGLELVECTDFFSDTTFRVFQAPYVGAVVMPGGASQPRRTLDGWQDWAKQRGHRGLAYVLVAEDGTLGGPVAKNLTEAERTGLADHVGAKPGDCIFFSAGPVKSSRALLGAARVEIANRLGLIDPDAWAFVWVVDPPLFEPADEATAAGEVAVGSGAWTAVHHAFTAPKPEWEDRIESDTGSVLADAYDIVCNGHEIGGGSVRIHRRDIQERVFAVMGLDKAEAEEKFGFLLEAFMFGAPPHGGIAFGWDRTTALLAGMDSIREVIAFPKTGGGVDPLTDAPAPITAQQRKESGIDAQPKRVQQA
# [2] = molecular target: Shiga toxin 2 (Escherichia coli O157:H7) (UniProt P09385+P09386); test: E. coli 0.157:H7 Shiga Toxin SOP - stx2 screening assay; type: functional; design: scale not given: direction of the effect not stated beside the values; conditions: 30 µM
SMILES,Percent Effect [1],Percent Effect [2]
Cc1cnn(CCC(=O)N2CCN(c3nc(C)cs3)CC2)c1,-4.11%,-15.5%
CN(C)CCN1CCOCC2(C1)CN(Cc1ccsc1)CCO2 (configuration not stated),6.63%,3.8%
CN1CC(C(=O)NC(C)(C)C)CC1=O (configuration not stated),0.616%,-21.3%
Cc1noc(C(C)C)c1C(=O)NS(=O)(=O)c1ccc(Cl)cc1,-2.79%,13.7%
CN(Cc1ccc2c(c1)OCCO2)C(=O)Cn1cccnc1=O,-2.54%,-20.6%
COc1cccc(CN2CCCC3(CCN(C(=O)c4ccco4)C3)C2)c1 (configuration not stated),0.0455%,-1.7%
CC(=O)c1sc(Nc2ccc(Cl)cn2)nc1C,6.71%,-4.07%
Cc1cc(C)n(CC(=O)N2CCC(NS(=O)(=O)c3ccccc3)CC2)n1,0.878%,31.2%
Cc1cc2nc(SCC(=O)N3CCOCC3)n(CC(C)C)c(=O)c2[nH]1,11.7%,-10.1%
COc1cc(C)nc(N2CCN(C(=O)CCc3cscn3)CC2)n1,-2.13%,-10.1%
Cc1csc(NC(=O)CN(C)CC2CCCN2c2cccnn2)n1 (configuration not stated),3.48%,-23.1%
CC(C)C1CN(C(=O)c2ccc(C(N)=O)cc2)CCS1 (configuration not stated),9.66%,-45.2%
O=C(CCC1CCCC1)NCCn1nc(C2CCNC2)c2cccnc21 (configuration not stated),-0.368%,-19.4%
CC(C)c1nnc(CN2CCCC2Cn2cncn2)o1 (configuration not stated),-1.37%,-22.4%
N#Cc1ccccc1CN1C[C@@H]2CC[C@H](C1)N(CC1CC1)C2=O,2.11%,-9.72%
CC(CNC(=O)N1CCN(c2cnccn2)CC1)Cc1cccs1 (configuration not stated),0.324%,-14.3%
CC(Cn1cccn1)NC(=O)N1CCN(Cc2cccnc2)CC1 (configuration not stated),0.625%,-18.1%
O=C(N[C@@H]1CN(c2ncccn2)C[C@@H]2CCCO[C@@H]21)c1cnccn1,4.51%,-15.4%
CCn1nc2c(cc1=O)CN(Cc1nc(CCOC)no1)CC2,2.21%,-7.6%
CCCn1ncc2c(C(=O)Nc3n[nH]c(SC)n3)cc(C3CC3)nc21,-6.49%,-0.011%
Cc1cccn2c(=O)cc(CN3CCCCC3Cn3cncn3)nc12 (configuration not stated),-0.0141%,-18.4%
COc1cc(C)nc(N2CCN(C(=O)c3ccc[nH]3)CC2)n1,1.55%,11.2%
CCn1cnnc1CNC(=O)N1CCN(c2nc(C)c(C)s2)CC1,-5.01%,-22.1%
Cc1ccc(CN2CCCn3c(nc(CN4CCCC4)cc3=O)C2)s1,4.32%,7.63%
Cn1cnnc1C1CCCN(C(=O)NCCNc2ccccn2)C1 (configuration not stated),-6.46%,19%
COC[C@@]12CCO[C@@H]1CCN(C(=O)Cc1ccccc1F)C2,-2.8%,-1.69%

SMILES,Percent Effect [1],Percent Effect [2]
O=C(N1CCCC1)N1CCc2ncnc(C3CCOC3)c2CC1 (configuration not stated),-0.956%,-10.8%
Cc1cc(C)n(CC2CCCCN2C(=O)c2ccc3nncn3c2)n1 (configuration not stated),-3.1%,14.5%
COC(=O)CNC(=O)CSCc1nc(O)c2c(C)c(C)sc2n1,-0.261%,-18.2%
CCCn1nc2c(cc1=O)CN(Cc1cc(C)on1)CC2,10%,-9.16%
Cn1cc(CN2CCC3(CCCN3S(C)(=O)=O)CC2)cn1,5.38%,4.5%
CC(C)c1ccc(OCCC(=O)N2CCC(CC(N)=O)CC2)cc1,-0.478%,29.9%
CC(=O)N1CC[C@H]2OCC[C@@H](C(=O)N3CCCCO3)[C@@H]2C1,0.958%,-16.9%
CCCn1[nH]cc/c1=N\C(=O)CN1CCCC1c1c(C)nn(C)c1C (configuration not stated),-0.979%,-11%
CC(C)C(=O)N1CCN(C(=O)c2cc(C(C)C)on2)[C@H]2CS(=O)(=O)C[C@H]21,-1.39%,-14.2%
Cc1nc2c(c(C)c1CC(=O)NCc1cccc(C#N)c1)c(=O)[nH]n2C,0.634%,25.4%
Cc1ccc(C(=O)N(C)Cc2cscn2)c(=O)[nH]1,0.749%,8.36%
O=C1NCCCCC1Sc1nnc(-c2cccnc2)n1C1CC1 (configuration not stated),-3.62%,7.22%
CCCOc1ccc(CNC(=O)N2CCC(C(N)=O)C2)cc1 (configuration not stated),0.4%,-0.133%
CCn1ncc2c1CCCC2NCc1ccc(OC)c(C)c1 (configuration not stated),-4.46%,-11.4%
Cc1ncsc1C(=O)N1CCCN(Cc2cscn2)CC1,1.47%,16.9%
Cc1ccc(-c2noc(CN3CCOC(Cn4cncn4)C3)n2)cc1 (configuration not stated),3.79%,5.98%
CC(C)N(C)Cc1cnc2n1CCN(CCc1ccccc1)C2,0.605%,-27.2%
CCN1CCN(C2CCN(Cc3nnc(C(C)(C)C)o3)CC2)C1=O,-1.73%,25.7%
O=C(NC[C@H]1OC[C@@H]2CCN(Cc3ccco3)C[C@@H]21)c1ccsc1,-1.14%,4.74%
Cc1ccc(CN2CCc3ncnc(C4CCOC4)c3CC2)s1 (configuration not stated),1.05%,-15.3%
O=C(C1CCOCC1)N1CCC2(CC1)CC(Oc1ccccc1)CO2 (configuration not stated),-1.89%,25.7%
Clc1ccccc1-c1nc(CNCCn2cccn2)cs1,-1.68%,15.3%
Cc1ccc(CC2CCCN2CC(=O)NCc2ccccn2)cc1 (configuration not stated),0.629%,-4.96%
O=C(c1ccn[nH]1)N1CCCC(n2cncn2)C1 (configuration not stated),-5.6%,-25%
O=C1C(NS(=O)(=O)c2cc(F)cc(F)c2)CCN1Cc1ccccc1 (configuration not stated),-5.71%,3.9%
O=C(NCC(O)c1cccs1)c1cccc(Cl)c1 (configuration not stated),-5.75%,-20.5%

SMILES,Percent Effect [1],Percent Effect [2]
Cc1ccc(N2CCC3(CC2)CC(OCC(=O)N(C)C)CO3)nn1 (configuration not stated),-2.52%,-23.3%
CC(C)CS(=O)(=O)CC(=O)N(C)Cc1ccc(OC(F)F)cc1,-0.457%,4.95%
Cn1ccc(-c2cc(C(=O)N3CCOCC3)c3ccccn23)n1,3.13%,-17.8%
O=C(Cc1ccc(F)cc1)N1CCCCC1c1ccn2ccnc2n1 (configuration not stated),-3.71%,6.23%
COc1ccccc1CC(=O)NCc1c(C)nc2cc(=O)[nH]n2c1C,-0.878%,13.6%
COc1cccc(C(=O)N2CCc3ncnc(C)c3CC2)c1,-1.32%,-12%
NCCn1nc(C2CCN(C(=O)CC3CCCCC3)C2)c2nccnc21 (configuration not stated),1.37%,-31.7%
NC(=O)CCN1CCC(C(=O)c2cc(F)ccc2F)CC1,0.12%,-0.638%
Clc1snnc1CN1CCCC(Cn2cncn2)C1 (configuration not stated),-2.43%,-33%
CNc1nc(C)c(C(=O)N2CCCCC2CN2CCCCCC2)s1 (configuration not stated),1.75%,1.34%
CN(CC(F)(F)F)C(=O)C1CSCN1C(=O)OC(C)(C)C (configuration not stated),2.82%,-9.84%
COc1ccc(OCCNCCn2cccn2)cc1,1.29%,-27.4%
Cn1cnc2c1CCN(Cc1cccc(C(N)=O)c1)C2,-3.03%,-13.1%
COc1ccccc1OC1(C(=O)O)CCN(c2nccnc2C)CC1,1.09%,-3.46%
CC(C)c1cc(NC(=O)CN2CCc3ccccc3C2)on1,-1%,-13%
COc1ccc(C(O)CNC(=O)NCc2csc(C)n2)cc1 (configuration not stated),-1.2%,-23.7%
Cc1ccc2c(n1)N(CCn1cccn1)CCN(C(=O)NC1CC1)C2,0.917%,6.77%
CC(NC(N)=O)C(=O)N(C)CCCc1cc(-c2ccccc2)no1 (configuration not stated),3.41%,22.8%
COCc1nc(C(=O)N2CCCC2c2c(C)nn(C)c2C)cs1 (configuration not stated),-5.87%,-13.6%
O=C(c1cccs1)N1CCC(Cn2nc(-c3ccco3)ccc2=O)CC1,-3.23%,5.24%
Cc1nn(C)c(C)c1NC(=O)CN1CCc2c(nc(C3CC3)n2C)C1,-0.703%,-17.4%
CCOCC(=O)N1CCC(Oc2ccc(Cl)cn2)CC1,-2.08%,-2.19%
CCN(Cc1ccccc1)C(=O)CN1CCCC(Cn2cncn2)C1 (configuration not stated),2.11%,3.34%
Nc1nc(CCC(=O)N2CCOC(CC3CCCCC3)C2)cs1 (configuration not stated),-4.71%,19%
O=C(c1ccc(O)cc1)N1CCN(C(=O)c2ccc3c(c2)COC3)CC1,-1.8%,-20%
COCc1n[nH]/c(=N/C(=O)COc2cnc(C)cc2O)s1,-2.13%,-48.9%

SMILES,Percent Effect [1],Percent Effect [2]
Cn1ncc2c1NC(=O)CC2c1ccc(Cl)cc1Cl (configuration not stated),5.72%,-26.2%
CNC(=O)CS(=O)(=O)Cc1cc(Cl)c2c(c1)OCCCO2,0.857%,0.921%
c1ccc(CNC2CCc3ncnn3C2)nc1 (configuration not stated),-0.856%,-65.4%
COc1ccc(S(=O)(=O)N2CCCC3(CCCN3S(C)(=O)=O)C2)cc1 (configuration not stated),-2.13%,0.605%
CCOC(=O)[C@]12CCCN(Cc3nccs3)C[C@H]1CN(C(C)=O)C2,2.52%,-5.93%
COc1ccc(OC)c(NC(=O)NCC(O)c2ccc(F)c(F)c2)c1 (configuration not stated),4.09%,-0.389%
O=C(c1ccsc1)N1CC(C(=O)N2CCOCC2)C2(CCOCC2)C1 (configuration not stated),-3.83%,-2.66%
Cn1nc(C#N)c2c1CN(C(=O)c1cccnc1)CCC2,7.3%,-7.73%
CCS(=O)(=O)N1CC[C@]2(C[C@@H](OCC3CC3)CO2)C1,-1.4%,11%
CCCc1n[nH]c(C2CN(C(=O)c3cc(F)ccc3OC)CCO2)n1 (configuration not stated),0%,29.8%
CCOCCC(=O)N1CCCC(c2ncc[nH]2)C1 (configuration not stated),-0.374%,-22.5%
Cc1noc(C)c1CN1CC2(CCN(C(=O)c3cscn3)CC2)CC1=O,6.36%,-13.6%
COc1cccc2c1OCC(CNC(=O)CNC(N)=O)C2 (configuration not stated),4.22%,11.9%
c1cnn(CC2CCCN2Cc2nc(-c3ccoc3)no2)c1 (configuration not stated),0.0441%,-0.74%
Cc1nnc(NC(=O)CN2CCCC(Cn3cncn3)C2)s1 (configuration not stated),2.66%,-3.39%
CCn1cnnc1C1CCN(C(=O)c2cnc(C3CC3)s2)CC1,-8.99%,-7.13%
CC(C)CCC(=O)NC(C)c1nnc2n1CCCCC2 (configuration not stated),1.76%,-17.4%
COc1ccc(CC(=O)N2CCc3nnc(N(C)C)cc3C2)cc1F,2.43%,-57.1%
CCn1cc(CN2CCC(c3nnc(CN(C)C)n3CC)CC2)cn1,-2.35%,-57.2%
COCC(O)CNC(=O)c1cnc(-c2ccccc2)nc1O (configuration not stated),2.15%,-7.39%
COCC(O)CN(C)C(=O)NC1CCN(Cc2ccccn2)CC1 (configuration not stated),-3.52%,-36.8%
COc1ccccc1C(=O)N(C)Cc1ncc(C)c(OC)c1C,-4.81%,11.8%
CC(=O)N1[C@H](Cn2cncn2)C[C@@H]2CN(c3ccc(C)nn3)CC[C@@H]21,-1.81%,-4.03%
